# VACV Venus inh = vaccinia inhibition (Venus reporter) | 0.46% of 330,000 active | Potency, µM (titrated, usually from 36.5 µM), without a hit: top-dose activity change, negative = inhibition, actives largely listed as inhibitors | Vaccinia virus Venus reporter expression, fluorescence; calls by dose curve; tested in A549 cells; note: potency is the fitted concentration of half-maximal effect; % is set by controls: 0 for no effect and ±100 for the full control effect; nearly all actives have a fitted effect of over 30% in size
# VACV mCherry inh = vaccinia inhibition (mCherry reporter); Vaccinia virus mCherry reporter infection, fluorescence; Potency, µM (doses to about 36.5 µM), without a hit: top-dose activity change, negative = inhibition, hits mostly inhibitors; 0.63% of 310,000 active; calls by dose curve; tested in A549 cells; note: potency is the fitted concentration of half-maximal effect; % is set by controls: 0 for no effect and ±100 for the full control effect; nearly all actives have a fitted effect of over 35% in size
# Marburg entry inh = inhibitors of Marburg virus binding or cell entry; Marburg virus pseudotyped entry inhibition, cell reporter; 1.8% of 300,000 active; Potency, µM (series often up to 37.8 µM), without a hit: at the top dose activity change, negative = inhibition, most hits filed as inhibitors; calls by dose curve; tested in HEK293 cells; note: potency is the fitted concentration of half-maximal effect; % is set by controls: 0 for no effect and ±100 for the full control effect
# CHX counter = affects cycloheximide protein synthesis inhibition readout, counter-screen; 12% of 300,000 active; max response, %; cell reporter, cycloheximide protein synthesis inhibition counterscreen; AID 2314; in the data active = max response mostly above about 13%, no sharp cut-off; inactive = mostly below about 14%; note: read at 38.3 µM for the half of the compounds with a filed dose; 0% is about no effect
# Lassa entry inh = Lassa virus entry inhibition. Lassa virus pseudotype entry inhibition, cell reporter. Potency, µM (highest dose often 37.9 µM), for the others: at the top dose activity change, negative = inhibition, most hits filed as inhibitors. 1.2% of 300,000 active. AID 540256; calls by dose curve; tested in HEK293 cells; note: potency is the fitted concentration of half-maximal effect; % is set by controls: 0 for no effect and ±100 for the full control effect; nearly all actives have a fitted effect of over 50% in size
# Shiga inhibitor = inhibitors of Shiga toxin in Vero cells | Vero cells, Shiga toxin protein synthesis inhibition reporter | inhibition, % at 38.7 µM | 9.2% of 290,000 active; in the data active = inhibition mostly above about 28%, no sharp cut-off; inactive = mostly below about 43%; note: 0% is about no effect
# Starred values were filed as active, the others as inactive; i = inactive; ? = inconclusive; . = no result given; ! = not confirmed by another sample; [ ] = remark or other dose. Shown is part of a subset that was picked to be rich in hits.
SMILES,VACV Venus inh,VACV mCherry inh,Marburg entry inh,CHX counter,Lassa entry inh,Shiga inhibitor
Cc1ccc(C(=O)Nc2nc3ccc(S(C)(=O)=O)cc3s2)cc1C,-15%,-7%,?,-2,?,-5
CCc1nnc(NC(=O)CSc2nnc(C(C)NC(=O)c3ccccc3F)n2C)s1 (stereo not given),0%,-9%,2%[46.1 µM],-5,?,0
O=C(Nc1ccc(Cl)c(Cl)c1)Nc1ccccc1C(=O)O,-1%,-18%,?,30*,3.5µM*,41
COc1ccc(CCN2C(=O)c3[nH]nc(-c4ccccc4O)c3C2c2ccc(O)c(OC)c2)cc1 (stereo not given),-3%,-8%,-29%[46.1 µM],.,?,.
Cc1cccc(Nc2nc(-c3ccncc3)cs2)c1,.,.,.,42*,.,143*
O=C(c1cc(-c2ccccc2)on1)N1CCCc2ccccc21,.,.,.,50*,.,61*
CC(C)(C)c1cc(-c2ccccc2)n[nH]1,.,.,.,15*,.,34
OCC[C@H]1C[C@H](O)[C@@H](O)[C@]2(CCCO2)O1,-1%,i,.,.,.,.
COc1cc(/C=N/Nc2ccc(C(=O)O)cc2)ccc1O,.,.,?,5,?,-8
CC1(C)C2CCC(C2)C1(C)NC(=O)CNCc1cccs1 (stereo not given),.,.,.,6,.,3
Cc1ccc([N+](=O)[O-])cc1S(=O)(=O)N(C)C,.,.,?,-1,36%,-1
Clc1cccc[n+]1CCCCCC[n+]1ccccc1Cl,-5%,-9%,.,.,.,.
O=C(CCNC(=O)c1ccccc1Cl)NCc1cccnc1,-10%,0%,20%,.,-13%[46.1 µM],.
Cc1ccc(NC(=O)CN2C(=O)COc3ccc(S(=O)(=O)NC4CCCC4)cc32)cc1N(C)C,-5%,-20%,.,.,-18%[46.1 µM],.
Cc1nc(-n2nc(C)c(CCC(C)C)c2C)sc1C(=O)Nc1ccc(Cl)cc1,-11%,-13%,11%[46.1 µM],.,33%[46.1 µM],.
CC1(C)Cc2c(sc(NC(=O)C(=O)N3CCCC3)c2C(N)=O)CO1,-10%,-21%,?,-5,?,10
O=C(NCC1(N2CCOCC2)CCCCCC1)c1cnn(-c2nccc(-c3ccco3)n2)c1C1CC1,-2%,-8%,.,.,.,.
COc1ccc2c(c1)c(CC(=O)Nc1ccc(C(C)=O)cc1)c(C)n2C(=O)c1ccc(Cl)cc1,-10%[7.34 µM],-21%[7.34 µM],?,47*,?,83*!
O=C(CN(c1ccc(Br)cc1)S(=O)(=O)c1ccc(Cl)c([N+](=O)[O-])c1)NCCc1ccccc1,-4%,-6%,?,-2,24%,-5
Cc1ccc(CNC(=O)Cn2ncc3c(C)n(Cc4ccc(Cl)cc4)c(C)c3c2=O)cc1,-29%,-17%,9%[46.1 µM],.,19%[46.1 µM],.
CCOC(=O)c1ccc(C(=O)OCC)c(NC(=S)Nc2ccc([N+](=O)[O-])cc2OC)c1,-6%,-14%,19%,69*,-4%,67*
C=C(C)COc1ccc(-c2n[nH]c(C)c2-c2ccc(Br)cc2)c(O)c1,?,?,?,-2,0.37µM*,-4
O=C(CSc1nnc(-c2ccccc2O)o1)N1CCCCC1,-9%,-18%,?,28*,?,42*
CCCCn1c(C)cc2c(c1=O)[C@H]1O[C@](CCCCN3C(=O)c4ccccc4C3=O)(Cc3ccccc31)O2,.,.,5%[14.2 µM],-2,.,i
CC(C)c1ccc(C2c3c(-c4ccccc4O)n[nH]c3C(=O)N2Cc2ccncc2)cc1 (stereo not given),-27%,-25%,?,.,?,.
SMILES,VACV Venus inh,VACV mCherry inh,Marburg entry inh,CHX counter,Lassa entry inh,Shiga inhibitor
O=C(CC1CCCCC1)Nc1nc2ccccc2s1,-7%,-10%,-6%[46.1 µM],33*,?,59*
Cc1ccc(NC(=O)N2CCCc3ccccc32)cc1,-3%,-3%,-8%[46.1 µM],31*,29%,86*
CC(C)C1Cc2c(sc3[nH]c(=S)n(Cc4ccccc4)c(=O)c23)CO1 (stereo not given),0%,-15%,?,0,0.79µM*,-4
COc1nc(-c2ccccc2)nnc1-c1ccccc1,-2%,-14%,?,41*,?,85*
Cc1ccc(Cl)cc1N1CCN(S(=O)(=O)c2ccc3c(c2)CC(C)N3C(=O)C2CCC2)CC1 (stereo not given),6%,-14%,.,.,18%[46.1 µM],.
CC(=O)Nc1sc(-c2ccc(Cl)cc2)nc1-c1ccccc1,-11%,-10%,6%[46.1 µM],0,13%[46.1 µM],-7
O=C1NC(=S)N/C1=C/C=C/c1ccccc1,-9%,-14%,4%[46.1 µM],43*,-3%[46.1 µM],35
COCCn1c(SCC(=O)c2ccc(OC)cc2)nc2cc(C(=O)NC3CCCC3)ccc2c1=O,3%,-8%,.,.,7%[46.1 µM],.
Cc1ccc(OCCn2c(=O)sc3ccccc32)cc1,-11%,.,?,45*,1%,61*
Cc1ccc(Nc2nc3c(s2)CCC3)c(C)c1,.,.,?,32*,-22%,56*
CCOC(=O)c1c(C)[nH]c(C(=O)OC(C(=O)N(C)C)c2ccccc2)c1C (stereo not given),-17%,-20%,.,.,.,.
CCN(c1ccccc1)S(=O)(=O)c1ccc(C(=O)N2CCN(c3ccccc3)CC2)cc1,-23%,-29%,?,.,7.9µM*,.
Cc1ccc(N(CC(=O)NCc2ccco2)S(=O)(=O)c2ccccc2)cc1,.,.,-14%,27*,-3%,30
Cc1nn(Cc2ccc(Cl)cc2)c(C)c1NC(=O)CCCn1nc(C)c([N+](=O)[O-])c1C,-25%,-14%,13µM*,-4,?,-3
COc1ccc(-c2cn3nc(SCC(=O)NCC4CCCO4)ccc3n2)cc1 (stereo not given),.,.,.,26*,.,61*
CC(C)Cn1c(N)c(C(=O)CSc2ncn[nH]2)c(=O)n(C)c1=O,-6%,-8%,0%[46.1 µM],.,-5%,.
CC(=O)c1cccc(NC(=O)c2noc3c2CCc2ccccc2-3)c1,.,.,.,35*,.,66*
Fc1ccc(N2CCN(C(c3cccs3)c3nnnn3CCc3ccccc3)CC2)cc1 (stereo not given),-2%,-10%,13µM*,-2,11µM*,9
O=C1c2ccccc2C(=O)c2c1ccc(O)c2O,3%,-15%,.,.,.,.
O=C1c2ccccc2-c2onc3ccc(NCc4ccco4)c1c23,159%,84%,?,13*,-24%,-7
CCc1ccc(C2CC(=O)c3c([nH]c(C(=O)OC4CCCCCC4)c3C)C2)cc1 (stereo not given),-19%,-1%,3%[46.1 µM],.,18%[46.1 µM],.
COC(=O)/C=c1\s/c(=C(/C#N)C(=O)N2CCOCC2)n(-c2ccccc2)c1=O,.,.,-9%,.,.,.
CCOC(=O)C1(Cc2ccccc2)CCCN(C(=O)c2cnn(CC)c2)C1 (stereo not given),-5%,i,?,29*,10%[46.1 µM],73*
CN1CCN(C(=O)C2=C[C@H](C(C)(C)C)C[C@H](OCCCCO)O2)CC1,-7%,-15%,.,-2,.,-6
CC(=O)Nc1cccc(-c2ccnc3c2CC(C(=O)NCC2CCOCC2)O3)c1 (stereo not given),-2%,1%,.,.,.,.
COC(=O)c1cc2oc(C)cc2n1Cc1cccc(Cl)c1,-16%,-17%,-17%[46.1 µM],.,.,.
O=c1c2ccccc2nc(COc2ccccc2)n1/N=C/c1ccc(O)cc1O,.,.,.,16*,.,94*

# Screening data: PubChem, National Center for Advancing Translational Sciences (NCATS)
